# Bioassay records deposited in PubChem by several laboratories.
# APP 5UTR inh – inhibitors of APP translation via 5'UTR reporter, primary screen, APP 5'UTR luciferase, SH-SY5Y cells | SH-SY5Y APP 5'UTR-luciferase reporter, luminescence | hit rate 0.82% among 190,000 | inhibition, % at 2 µM;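 active means inhibition above a set limit, derived from the sample mean plus 3 SD, cut at about 45% in these data; inconclusive means one replicate passes the limit while the other fails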
# Ba/F3 V617F tox – reduced viability of JAK2V617F-dependent Ba/F3 cells, primary screen, JAK2V617F inhibitor project, cell-based, Ba/F3 EpoR-JAK2V617F, luminescence; inhibition, % at 5.6 µM; hit rate 1.1% among 220,000; ATP luminescence; AID 1446, 2008;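 active means inhibition above the campaign mean plus 3 SD over all tested compounds, cut at about 24% in these data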;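 further: cytokine-independent growth of Ba/F3 cells driven by EpoR plus mutant JAK2; 0% = DMSO-treated cells and 100% = JAK inhibitor I control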
# BaF3 tox – parental Ba/F3 cell viability inhibition, counter-screen for JAK2V617F inhibitor project, murine pro-B, CellTiter-Glo luminescence. CellTiter-Glo ATP luminescence. inhibition, % at 5.6 µM. hit rate 1.1% among 220,000;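 active means inhibition above a per-campaign cutoff, the mean inhibition of all tested compounds plus 3 SD, cut at about 27% in these data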;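 further: 0% = DMSO wells and 100% = JAK Inhibitor I control wells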
# KLF5 inhibitor – KLF5 expression inhibitors, primary screen, DLD-1 cells, luminescence; inhibition, % at 5 µM; DLD-1 KLF5 promoter-luciferase reporter; hit rate 0.23% among 290,000;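 active means inhibition above a per-plate limit of that plate's mean compound inhibition plus 3 SD, cut at about 60% in these data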;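 further: 0% = DMSO wells and 100% = LY294002 at 200 µM; higher means less KLF5 promoter-driven luciferase light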
# IEC-6 tox-1 – cytotoxicity in IEC-6 intestinal epithelial cells, primary screen, cytotoxicity control for KLF5 inhibitor project, cell-based, luminescence; IEC-6 cytotoxicity, luminescence viability; inhibition, % at 5 µM; hit rate 0.78% among 290,000;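 further: 0% = plate median of test compound wells and 100% = cytotoxic reference compound wells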
# aSyn UTR inh – MLPCN primary screen, SNCA 5' untranslated region; alpha-synuclein 5'UTR reporter, inhibitor activity; inhibition, % (tested at 7.5 µM); hit rate 0.82% among 300,000; AID 1813, 2009; in the data active means inhibition above about 60%; inconclusive means no clear call, values can overlap the other calls;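 further: H4 neuroglioblastoma cells stably carrying SNCA 5'UTR luciferase fusion; 0% = DMSO wells and 100% = positive control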
# KLF5 inh confirm – KLF5 expression inhibitors, confirmation, DLD-1 cells, luminescence | inhibition, % at 4 µM | hit rate 79% among 610 | DLD-1 KLF5 promoter firefly luciferase reporter | shares compounds with KLF5 inhibitor;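 active means inhibition above a set limit taken from the earlier primary screen, cut at about 63% in these data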;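 further: 0% = DMSO wells and 100% = LY294002 at 200 µM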
# IEC-6 tox-2 – cytotoxicity in rat IEC-6 cells, cytotoxicity control for KLF5 inhibitor project, cell-based, luminescence, triplicate. shares compounds with KLF5 inhibitor. AID 1905, 2009. IEC-6 rat intestinal cells, viability luminescence. hit rate 56% among 610. inhibition, % at 4 µM; in the data active means inhibition above about 23%;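 further: cells exposed to compounds for 48 hours before viability read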
# IEC-6 tox confirm – cytotoxic compounds in IEC-6 epithelial cells, confirmation, cytotoxicity control, cell-based, luminescence | inhibition, % at 5 µM | IEC-6 rat intestinal epithelial viability | shares compounds with IEC-6 tox-1 | hit rate 63% among 1,900 | AID 1907, 2009;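 further: 0% = vehicle and 100% = reference cytotoxic drug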
# An asterisk follows results filed as active; ? = inconclusive; · = not tested or not shown. Most compounds without a hit are left out; they make up all but 2.2% or so of the library. Unless noted, no stated cut-off is given here; in the data, active means inhibition above about 22%; inactive means the rest.
SMILES,APP 5UTR inh,Ba/F3 V617F tox,BaF3 tox,KLF5 inhibitor,IEC-6 tox-1,aSyn UTR inh,KLF5 inh confirm,IEC-6 tox-2,IEC-6 tox confirm
O=C(N/N=C/c1cc(O)ccc1Br)c1cccnc1,·,·,·,80*,66*,33,90*,17,18
COC(=O)c1ccc(Oc2cc(C)nc(-n3nc(C)cc3C)n2)cc1,94*,74*,66*,82*,23*,65*,81*,20,45*
COc1cc2c(c(OC)c1OC)-c1ccc(N(C)CC(OC)OC)c(=O)cc1[C@@H](NC(C)=O)CC2,·,·,·,86*,92*,84*,86*,61*,66*
O=C(NCc1ccccc1)C1=C[C@@H](c2csc3ccccc23)C[C@@H](OCCCCO)O1,9,25*,57*,70*,30*,95*,61,7,16
COc1ccccc1C(=O)Nc1nc2ccccc2[nH]1,·,·,·,101*,80*,100*,105*,58*,69*
CCCSc1ccc2nc(NC(=O)OC)[nH]c2c1,92*,78*,76*,76*,80*,18,48,61*,56*
CCC(=O)Nc1ccc(NC(=S)NC(=O)Cc2ccccc2)cc1,-17,-3,7,-52,4,-15,·,·,·
COc1ccc(C2/C(=C(/O)c3ccc(Br)cc3)C(=O)C(=O)N2C)cc1 (centres undefined),·,·,·,-16,-8,-23,·,·,·
O=C1C(Nc2ccc(O)cc2)=C/C(=N/S(=O)(=O)c2cccs2)c2ccccc21,54*,87*,101*,67*,102*,114*,114*,102*,103*
CCn1c2ccccc2c2cc(Nc3cc(C)nc4ncnn34)ccc21,96*,84*,86*,75*,94*,82*,82*,72*,72*
Cc1cc(C)c2sc(NC(=O)C3CC3)nc2c1,·,·,·,-11,3,-89,·,·,·
Cc1cccc(C)c1OCCNC(=O)C(=O)NCc1ccco1,85*,77*,81*,65*,77*,-2,83*,61*,59*
Cc1cc2nc(-c3ccc[nH]c3=O)[nH]c2cc1C,·,·,·,83*,40*,77*,61,16,33*
O=C(OCc1ccccn1)c1ccc(COc2ccc3ccccc3c2)o1,·,-2,-11,-129,1,-104,·,·,·
CC/C(=N\NC(=O)c1ccc2c(c1)OCO2)C12CC3CC(CC(C3)C1)C2,6,5,8,-34,6,12,·,·,·
CCOc1ccc(C(=O)c2cc([N+](=O)[O-])ccc2N2CCOCC2)cc1,94*,97*,96*,89*,92*,79*,95*,86*,82*
CCCCn1c(N)c(N(CC(C)C)C(=O)c2cc(S(=O)(=O)N3CCCCC3)ccc2C)c(=O)[nH]c1=O,·,·,·,·,·,3,·,·,·
CCCCCCCCCn1c2c(c(=N)c3c1CCC3)CCCC2,2,102*,93*,76*,64*,90*,114*,42*,55*
COc1cc(-c2c(-c3cc(OC)c(OC)c(OC)c3)noc2C)ccc1F,·,·,·,79*,98*,46,88*,74*,71*
CCOc1ccc2c(c1)C(C)=CC(C)(C)N2S(=O)(=O)c1ccc(C)cc1,95*,79*,77*,68*,90*,103*,91*,55*,59*
COc1ccccc1CN(C(=O)c1cnccn1)C(C(=O)NC1CCCCC1)c1cc(OC)c(OC)c(OC)c1 (centres undefined),·,·,·,-10,2,7,·,·,·
O=C1OCC2=C1C(c1ccc3c(c1)OCO3)Sc1ccccc1N2 (centres undefined),-9,1,8,-15,-2,-7,·,·,·
COc1ccc(CN(C(=O)/C=C/C(=O)c2ccc(OC)cc2O)C(C(=O)NC2CCCCC2)c2ccncc2)cc1 (centres undefined),25,4,10,7,-4,13,·,·,·
Cc1ccc(COC(=O)c2cc([N+](=O)[O-])ccc2N2CCOCC2)cc1,·,·,·,83*,87*,68*,84*,74*,61*
CCOC(=O)C1=C(COC(=O)Cc2ccc(Br)cc2)NC(=O)NC1C (centres undefined),·,·,·,5,-1,-2,·,·,·
SMILES,APP 5UTR inh,Ba/F3 V617F tox,BaF3 tox,KLF5 inhibitor,IEC-6 tox-1,aSyn UTR inh,KLF5 inh confirm,IEC-6 tox-2,IEC-6 tox confirm
O=C(C(=O)N1CCCCC1)c1c(-c2ccccc2)[nH]c2ccccc12,·,·,·,0,0,1,·,·,·
O=C(N/N=C/c1cc(Br)ccc1O)c1ccncc1,·,6,4,84*,22*,1,89*,11,29*
CC(C)c1ccc(/C=N/n2cnnc2)cc1,·,0,3,18,2,-10,·,·,·
CCCC(=O)NC(c1ccc(N(C)C)cc1)c1ccc2cccnc2c1O (centres undefined),·,·,·,82*,63*,62,88*,76*,81*
Cn1nccc1C(=O)N1CCN(c2ccccc2F)CC1,·,·,·,-42,-1,-6,·,·,·
CC1=CC(C)(C)Nc2ccc(OC(=O)CN3C(=O)CCC3=O)cc21,26,4,4,-10,4,31,·,·,·
COc1ccc(CCNC(=O)CSc2nnc(CNC(=O)c3cc(OC)c(OC)c(OC)c3)o2)cc1OC,·,·,·,-57,-4,1,·,·,·
CSc1ncc(Cl)c(C(=O)Nc2cccc3ccccc23)n1,-8,-1,2,-4,4,-21,·,·,·
Cc1ccccc1C(=O)Nc1ccc(N(C)C)c2ccccc12,·,·,·,-21,0,-24,·,·,·
CN(Cc1ccon1)C(=O)C1CCN(C2CCN(CCCc3ccccc3)CC2)CC1,·,·,·,-34,-4,-10,·,·,·
COC(=O)c1ccc(/C=N/NC(=O)CC(=O)NCc2cccnc2)cc1,1,2,5,-19,1,-3,·,·,·
CCN(CC)c1ccc2c(cc1=O)[C@@H](NC)CCc1cc(OC)c(OC)c(OC)c1-2,·,·,·,70*,85*,107*,92*,81*,76*
